This is part of a sample that, as a whole, favours compounds with a hit. Of some 83,000 tested, about 20% had one in any assay.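 Treatment: one concentration, 48 hours, 96-well format. Scoring: percent growth, with anything below 10 considered active.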 Unmarked numbers belong to inactive results. Active and inactive are the calls of the source.

The text below walks through data of PubChem BioAssay (NCI).

Among the test systems are NCI-H23 lung; NCI-H226 lung; HOP-62 NSCLC; NCI-H460 lung; NCI-H522 lung; A549/ATCC NSCLC; 786-0 renal; COLO 205 colon; DU-145 prostate.
Holding throughout (assay): NCI-60 one-dose screen, 48 h (100 = growth as untreated, 0 = no growth, -100 = all killed)
What all share (conditions): 10 µM unless noted

With `CCN(CC)c1ccc(N=Nc2cc(Cl)ccc2Cl)c(NC(=O)CCC(=O)O)c1`, the growth is 101% in the experiment on NCI-H23 lung; 98.1% in the experiment with NCI-H226 lung; 86.6% in the experiment on HOP-62 NSCLC; 108% in the experiment on NCI-H460 lung; 106% in the experiment with NCI-H522 lung; 101% in the experiment on A549/ATCC NSCLC. In addition, the growth in the experiment on 786-0 renal was 108%; in the experiment on COLO 205 colon it was 106%; in the experiment on DU-145 prostate, 108%.
On to `O=C(Nc1ccc(Oc2ccc(NC(=O)Nc3ccc([N+](=O)[O-])cc3)cc2)cc1)Nc1ccc([N+](=O)[O-])cc1`, for which the growth in the experiment on NCI-H23 lung was -17.8% (active); with NCI-H226 lung, 24.4%; in the experiment on HOP-62 NSCLC, -25% (active); in the experiment on NCI-H460 lung it was 2.83% (active); in the experiment on NCI-H522 lung, -15.3% (active); in the experiment with A549/ATCC NSCLC it was 7.01% (active). Moreover, the growth in the experiment with 786-0 renal was -1.95% (active); in the experiment on DU-145 prostate, 17.3%.
On to `CCN1CCN(c2cc(-c3cn[nH]c3-c3cc(C)cc(OC)c3)nc(-c3cccnc3)n2)CC1`, for which the growth in the experiment on NCI-H23 lung is 93.9%; in the experiment with NCI-H226 lung, 99.7%; with HOP-62 NSCLC, 101%; in the experiment with NCI-H522 lung it was 75.6%; with A549/ATCC NSCLC, 82.3%; in the experiment on 786-0 renal, 58.1%. The growth was 51.3% in the experiment with COLO 205 colon and 75% with DU-145 prostate.
Take `Nc1ccc(C2=NN(c3ccccc3)C(c3ccc(Cl)cc3)C2)cc1` (stereo not drawn): the growth in the experiment on NCI-H23 lung was 92.8%; in the experiment with NCI-H226 lung, 90.9%; in the experiment with HOP-62 NSCLC it was 87.2%; with NCI-H460 lung it was 99.4%; with NCI-H522 lung, 22.7%; in the experiment on A549/ATCC NSCLC, 83.1%. Moreover, the growth in the experiment on 786-0 renal is 78.4%; in the experiment with COLO 205 colon, 101%; in the experiment on DU-145 prostate, 81.7%.
Take `NC(N)=N/N=C(/c1ccccc1)c1ccc(Cl)cc1`: the growth in the experiment with NCI-H23 lung is 83.9%; in the experiment on NCI-H226 lung, 88.8%; with HOP-62 NSCLC, 85%; with NCI-H522 lung, 59.5%; in the experiment on A549/ATCC NSCLC it was 68.3%; in the experiment with 786-0 renal, 69.1%. In the experiment with DU-145 prostate, the growth is 83%.
For the compound `O=C(CSCC(=O)N/N=C/c1ccccc1O)N/N=C\c1ccccc1O`, the growth is 40.8% with NCI-H23 lung; 39.4% in the experiment on NCI-H226 lung; 25.3% with HOP-62 NSCLC; 14.2% in the experiment with NCI-H460 lung; 38.1% with A549/ATCC NSCLC; 5.14% (active) in the experiment with 786-0 renal. Moreover, the growth in the experiment on COLO 205 colon was 17.2%; in the experiment on DU-145 prostate it was 37.1%.
In the case of `COC(=O)[C@]12CC[C@@H](C)[C@H](C)[C@@H]1C1=CC[C@@H]3[C@@]4(C)C=C(O)C(=O)[C@@]5(C)COC(=C54)C[C@@]3(C)[C@]1(C)CC2`, the growth was -73.1% (active) in the experiment with NCI-H23 lung; -48.9% (active) with NCI-H226 lung; -50.8% (active) in the experiment with HOP-62 NSCLC; -66.2% (active) with NCI-H460 lung; -70.2% (active) in the experiment with NCI-H522 lung; -59.5% (active) in the experiment on A549/ATCC NSCLC. Also, the growth in the experiment with 786-0 renal was -89.5% (active); in the experiment with COLO 205 colon, -63.9% (active); in the experiment with DU-145 prostate it was -80.7% (active).
